In PubChem BioAssay (NCI):
This is part of a sample that, as a whole, favours compounds with a hit. Of some 83,000 tested, about 20% had one in any assay.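 Single-concentration screen, 48 h exposure, 96-well plates. Endpoint: percent growth. Below 10 = active.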 Activity calls are given as the source filed them.

Assays:
Experiment in all cases: NCI-60 one-dose screen, 48 h (100 = growth as untreated, 0 = no growth, -100 = all killed)
Settings in all cases: 10 µM unless noted
SK-MEL-2 melanoma = system: SK-MEL-2 melanoma
EKVX NSCLC = system: EKVX NSCLC
SN12C renal = system: SN12C renal
UO-31 renal = system: UO-31 renal
TK-10 renal = system: TK-10 renal
ACHN renal = system: ACHN renal
CAKI-1 renal = system: CAKI-1 renal
A498 renal = system: A498 renal
CCRF-CEM leukemia = system: CCRF-CEM leukemia
MOLT-4 leukemia = system: MOLT-4 leukemia
SR leukemia = system: SR leukemia
RPMI-8226 leukemia = system: RPMI-8226 leukemia
OVCAR-8 ovarian = system: OVCAR-8 ovarian
OVCAR-5 ovarian = system: OVCAR-5 ovarian
OVCAR-4 ovarian = system: OVCAR-4 ovarian
SK-OV-3 ovarian = system: SK-OV-3 ovarian
IGROV1 ovarian = system: IGROV1 ovarian
OVCAR-3 ovarian = system: OVCAR-3 ovarian
HS 578T breast = system: HS 578T breast
NCI/ADR-RES ovarian = system: NCI/ADR-RES ovarian

Measured: growth

O=C1c2cccnc2C(=O)c2c1c(C(=O)OCCCN1CCOCC1)c1ccccn21
active: SK-MEL-2 melanoma -57.5% | SN12C renal -19.3% | UO-31 renal -42.6% | ACHN renal -37.3% | CAKI-1 renal -11.4% | A498 renal -20.2% | CCRF-CEM leukemia -5.87% | MOLT-4 leukemia 0.0972% | SR leukemia -2.21% | RPMI-8226 leukemia -17.2% | OVCAR-8 ovarian -46.2% | OVCAR-5 ovarian -11.2% | OVCAR-4 ovarian -19.1% | SK-OV-3 ovarian -11.6% | IGROV1 ovarian -3.82% | OVCAR-3 ovarian 2.32% | NCI/ADR-RES ovarian -13.7%
inactive: EKVX NSCLC 19.6% | TK-10 renal 21.9% | HS 578T breast 26.9%

CCOC(=O)c1c(C)n2c(=O)cc(C)c3c(OC(C)=O)c(OC(C)=O)cc1c32
inactive: SK-MEL-2 melanoma 87% | EKVX NSCLC 93.1% | SN12C renal 74.3% | UO-31 renal 71% | TK-10 renal 96% | ACHN renal 58.3% | CAKI-1 renal 72.2% | A498 renal 116% | MOLT-4 leukemia 19.3% | SR leukemia 17.8% | RPMI-8226 leukemia 42.3% | OVCAR-8 ovarian 62.2% | OVCAR-5 ovarian 99.2% | OVCAR-4 ovarian 34.6% | SK-OV-3 ovarian 103% | IGROV1 ovarian 76.9% | HS 578T breast 91.4% | NCI/ADR-RES ovarian 33%
active: CCRF-CEM leukemia 3.61% | OVCAR-3 ovarian 6.3%

CCCCN(CCC#N)C(N)=O
inactive: SK-MEL-2 melanoma 104% | EKVX NSCLC 101% | SN12C renal 106% | UO-31 renal 98.4% | TK-10 renal 98.9% | ACHN renal 97.7% | CAKI-1 renal 82.7% | A498 renal 89.6% | CCRF-CEM leukemia 96.7% | MOLT-4 leukemia 107% | SR leukemia 130% | RPMI-8226 leukemia 113% | OVCAR-8 ovarian 107% | OVCAR-5 ovarian 106% | OVCAR-4 ovarian 122% | SK-OV-3 ovarian 109% | IGROV1 ovarian 100% | OVCAR-3 ovarian 89.7% | HS 578T breast 105% | NCI/ADR-RES ovarian 109%

C#CCOc1cc(/C=N/Nc2nc(-c3ccc(OC)cc3)cs2)ccc1O
inactive: SK-MEL-2 melanoma 93.3% | EKVX NSCLC 67.8% | SN12C renal 86.8% | UO-31 renal 72.6% | TK-10 renal 94.2% | ACHN renal 90.8% | CAKI-1 renal 77.6% | A498 renal 82.4% | CCRF-CEM leukemia 82.2% | MOLT-4 leukemia 87.3% | SR leukemia 74.4% | RPMI-8226 leukemia 63.3% | OVCAR-8 ovarian 87.9% | OVCAR-5 ovarian 97.1% | OVCAR-4 ovarian 71.7% | SK-OV-3 ovarian 99.4% | IGROV1 ovarian 91.8% | OVCAR-3 ovarian 86.3% | HS 578T breast 95.8% | NCI/ADR-RES ovarian 85.1%

C=CCn1c(SCC(=O)Nc2ccc(C(=O)/C=C/c3cc(OC)c(OC)c(OC)c3)cc2)nnc1-c1cc(-c2ccc(S(N)(=O)=O)cc2)nc2ccccc12
active: RPMI-8226 leukemia 4.9%
inactive: SK-MEL-2 melanoma 100% | EKVX NSCLC 100% | SN12C renal 90.3% | UO-31 renal 77.1% | TK-10 renal 141% | ACHN renal 93.8% | CAKI-1 renal 72.2% | A498 renal 97% | CCRF-CEM leukemia 29.5% | MOLT-4 leukemia 59.7% | SR leukemia 28.1% | OVCAR-8 ovarian 57.2% | OVCAR-5 ovarian 123% | OVCAR-4 ovarian 83.7% | SK-OV-3 ovarian 111% | IGROV1 ovarian 80.4% | OVCAR-3 ovarian 81.1% | HS 578T breast 108% | NCI/ADR-RES ovarian 103%

CCOC(=O)c1c(C)c2c(n1Cc1ccccc1)CSc1cc(C#N)c(=O)[nH]c1-2
inactive: SK-MEL-2 melanoma 92.2% [100 µM] | EKVX NSCLC 67.1% [100 µM] | SN12C renal 80.6% [100 µM] | UO-31 renal 85.6% [100 µM] | TK-10 renal 40.5% [100 µM] | ACHN renal 49.3% [100 µM] | CAKI-1 renal 58.9% [100 µM] | A498 renal 92% [100 µM] | CCRF-CEM leukemia 90.4% [100 µM] | MOLT-4 leukemia 118% [100 µM] | SR leukemia 54.8% [100 µM] | RPMI-8226 leukemia 82.4% [100 µM] | OVCAR-8 ovarian 88% [100 µM] | OVCAR-5 ovarian 120% [100 µM] | OVCAR-4 ovarian 98.8% [100 µM] | SK-OV-3 ovarian 98.6% [100 µM] | IGROV1 ovarian 95.5% [100 µM] | OVCAR-3 ovarian 75.7% [100 µM] | HS 578T breast 51.9% [100 µM] | NCI/ADR-RES ovarian 58.5% [100 µM]

Cc1oc2ccc(O)c(CN3CCCCCC3)c2c1C(=O)Nc1ccc(C(F)(F)F)cc1
inactive: SK-MEL-2 melanoma 78.4% | EKVX NSCLC 64.1% | SN12C renal 66.7% | UO-31 renal 40.7% | TK-10 renal 81.1% | ACHN renal 68.5% | CAKI-1 renal 50.5% | A498 renal 50.5% | CCRF-CEM leukemia 65.2% | MOLT-4 leukemia 64.3% | RPMI-8226 leukemia 75.1% | OVCAR-8 ovarian 66.3% | OVCAR-5 ovarian 85.8% | OVCAR-4 ovarian 58.6% | SK-OV-3 ovarian 76.3% | IGROV1 ovarian 54.3% | OVCAR-3 ovarian 62% | HS 578T breast 65.5% | NCI/ADR-RES ovarian 53.6%
active: SR leukemia -8.44%

CN1CCN(Cc2ccc(NC(=O)c3cc(C#Cc4cnc(N)c5ncccc45)n(C)n3)cc2C(F)(F)F)CC1
active: CCRF-CEM leukemia 4.79% | SR leukemia 2.23%
inactive: SK-MEL-2 melanoma 101% | EKVX NSCLC 105% | SN12C renal 76.8% | UO-31 renal 64% | TK-10 renal 147% | ACHN renal 47.2% | CAKI-1 renal 105% | A498 renal 83.2% | MOLT-4 leukemia 80.9% | RPMI-8226 leukemia 69.2% | OVCAR-8 ovarian 69.4% | OVCAR-5 ovarian 140% | OVCAR-4 ovarian 114% | SK-OV-3 ovarian 111% | IGROV1 ovarian 113% | OVCAR-3 ovarian 119% | HS 578T breast 25% | NCI/ADR-RES ovarian 96%

Nc1ncc(-c2ccc3ncnc(N4CCc5cc(F)c(Cl)cc54)c3c2)cc1C(F)(F)F
inactive: SK-MEL-2 melanoma 27.7% | EKVX NSCLC 14.8% | SN12C renal 24.8% | ACHN renal 17.2% | CCRF-CEM leukemia 28.2% | RPMI-8226 leukemia 16.4% | OVCAR-8 ovarian 33.1% | OVCAR-5 ovarian 20.8% | OVCAR-4 ovarian 33.4% | SK-OV-3 ovarian 31.9% | OVCAR-3 ovarian 31.7% | NCI/ADR-RES ovarian 19.5%
active: UO-31 renal -2.54% | TK-10 renal 9.32% | CAKI-1 renal -8.15% | A498 renal -50.2% | MOLT-4 leukemia 8.68% | SR leukemia -8.86% | IGROV1 ovarian -42.6% | HS 578T breast -4.39%

COc1ccc(Cn2cc3c(c2)-c2oncc2CC3)cc1
inactive: SK-MEL-2 melanoma 68% | EKVX NSCLC 66.3% | SN12C renal 77.8% | UO-31 renal 68.2% | TK-10 renal 101% | ACHN renal 99.2% | CAKI-1 renal 64% | A498 renal 57.7% | CCRF-CEM leukemia 35.2% | MOLT-4 leukemia 58% | SR leukemia 40.7% | RPMI-8226 leukemia 48.9% | OVCAR-8 ovarian 83.2% | OVCAR-5 ovarian 83.9% | OVCAR-4 ovarian 89.8% | SK-OV-3 ovarian 67.1% | IGROV1 ovarian 49.6% | OVCAR-3 ovarian 108% | HS 578T breast 70.9% | NCI/ADR-RES ovarian 33.7%

C=C(C)[C@@H]1CCC[C@]2(C(=O)OC)CC[C@]3(C)[C@@H](CC[C@@H]4[C@@]5(C)CCCNC(C)(C)[C@@H]5CC[C@]43C)[C@@H]12
inactive: SK-MEL-2 melanoma 94% | EKVX NSCLC 88.2% | SN12C renal 92.1% | UO-31 renal 57.7% | TK-10 renal 90.4% | ACHN renal 88.2% | CAKI-1 renal 73.3% | A498 renal 106% | CCRF-CEM leukemia 84% | MOLT-4 leukemia 76.9% | SR leukemia 54.5% | RPMI-8226 leukemia 75.7% | OVCAR-8 ovarian 89.6% | OVCAR-5 ovarian 86.4% | OVCAR-4 ovarian 88.1% | SK-OV-3 ovarian 95.8% | IGROV1 ovarian 65.3% | OVCAR-3 ovarian 74.4% | HS 578T breast 87.4% | NCI/ADR-RES ovarian 98.8%

CO[C@H]1/C=C/O[C@@]2(C)Oc3c(C)c(O)c4c(O)c(c5c(nc6cc(C)ccn65)c4c3C2=O)NC(=O)/C(C)=C\C=C\[C@H](C)[C@H](O)[C@@H](C)C(O)[C@@H](C)[C@H](OC(C)=O)[C@@H]1C (stereo not given in full)
inactive: SK-MEL-2 melanoma 93.1% | EKVX NSCLC 101% | SN12C renal 98.6% | UO-31 renal 76.3% | TK-10 renal 102% | ACHN renal 99.5% | CAKI-1 renal 94.6% | A498 renal 134% | CCRF-CEM leukemia 101% | MOLT-4 leukemia 89.8% | SR leukemia 99.3% | RPMI-8226 leukemia 104% | OVCAR-8 ovarian 98.3% | OVCAR-5 ovarian 113% | OVCAR-4 ovarian 100% | SK-OV-3 ovarian 31.9% | IGROV1 ovarian 97% | OVCAR-3 ovarian 104% | HS 578T breast 72% | NCI/ADR-RES ovarian 104%

Cc1ccc(S(=O)(=O)c2nc(-c3ccccc3)oc2S(C)=O)cc1 (stereo not given)
active: UO-31 renal -80.5% | TK-10 renal -94.8% | ACHN renal -99.2% | CAKI-1 renal -98.4% | CCRF-CEM leukemia -41% | MOLT-4 leukemia -29.5% | SR leukemia -26.8% | RPMI-8226 leukemia -51.3% | OVCAR-8 ovarian 2.01% | IGROV1 ovarian -50.6% | OVCAR-3 ovarian -89.3%
inactive: SK-MEL-2 melanoma 50.3% | EKVX NSCLC 55.6% | SN12C renal 40.2% | A498 renal 75.9% | OVCAR-5 ovarian 45% | OVCAR-4 ovarian 37.3% | SK-OV-3 ovarian 83.6% | HS 578T breast 78.9% | NCI/ADR-RES ovarian 70.1%

CN(C)CCCN(CCC1CCCCC1)CCC1CCCCC1
inactive: SK-MEL-2 melanoma 61.4% | EKVX NSCLC 73.2% | SN12C renal 80.4% | UO-31 renal 42% | TK-10 renal 85.2% | ACHN renal 65.8% | CAKI-1 renal 52.9% | A498 renal 58.8% | CCRF-CEM leukemia 21.4% | MOLT-4 leukemia 15.9% | RPMI-8226 leukemia 23.8% | OVCAR-8 ovarian 81.1% | OVCAR-5 ovarian 83.3% | OVCAR-4 ovarian 71.2% | SK-OV-3 ovarian 97% | IGROV1 ovarian 39.7% | OVCAR-3 ovarian 34.6% | HS 578T breast 58.1% | NCI/ADR-RES ovarian 74.4%
active: SR leukemia -35.3%

CN(Cc1ccccc1)c1nc(Cl)c(C2CC(c3ccc(Cl)cc3)=NN2c2cc(Cl)cc(Cl)c2)s1 (stereo not given)
inactive: SK-MEL-2 melanoma 104% | EKVX NSCLC 94.4% | SN12C renal 106% | UO-31 renal 96.9% | TK-10 renal 117% | ACHN renal 102% | CAKI-1 renal 84.4% | A498 renal 111% | CCRF-CEM leukemia 95.1% | MOLT-4 leukemia 110% | SR leukemia 109% | RPMI-8226 leukemia 81.4% | OVCAR-8 ovarian 106% | OVCAR-5 ovarian 113% | OVCAR-4 ovarian 97.6% | SK-OV-3 ovarian 92.9% | IGROV1 ovarian 102% | OVCAR-3 ovarian 109% | HS 578T breast 116% | NCI/ADR-RES ovarian 102%
